Screens: PubChem BioAssay, National Center for Advancing Translational Sciences (NCATS)
TbPYK inhibitor – blocks Trypanosoma brucei pyruvate kinase. TbPYK enzyme, Kinase-Glo Plus ATP luminescence, 45 min. Q57TT1. AID 624173. hit rate 0.12% among 410,000. Potency, µM (top dose mostly 76.8 µM), inactives show at the top dose activity, negative = inhibition, hits mostly inhibitors; note: potency is the fitted concentration of half-maximal effect; % is set by controls: 0 for no effect and ±100 for the full control effect; nearly all actives have a fitted effect of over 50% in size
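Activity of T. brucei pyruvate kinase was followed by Kinase-Glo Plus luminescence after the enzyme reacted 45 min at room temperature with 130 uM ADP (final) and substrate. Test compounds were added before ADP at multiple concentrations.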
Shiga inhibitor – blocks Shiga toxin action in Vero cells. AID 2315. inhibition, % at 38.7 µM. Vero cells, Shiga toxin protein synthesis inhibition reporter. hit rate 9.2% among 290,000; in the data active = inhibition mostly above about 28%, no sharp cut-off; inactive = mostly below about 43%; note: 0% is about no effect
FBPA Giardia inh – inhibitors of Giardia lamblia fructose-1,6-bisphosphate aldolase; hit rate 0.71% among 290,000; Potency, µM (series often up to 59.6 µM), without a hit: top-dose activity, negative = inhibition, most hits filed as inhibitors; purified Giardia FBPA; AID 2451; note: potency is the fitted concentration of half-maximal effect; % is set by controls: 0 for no effect and ±100 for the full control effect; nearly all actives have a fitted effect of over 55% in size
Target sequence (A8B2U2 whole entry, looked up): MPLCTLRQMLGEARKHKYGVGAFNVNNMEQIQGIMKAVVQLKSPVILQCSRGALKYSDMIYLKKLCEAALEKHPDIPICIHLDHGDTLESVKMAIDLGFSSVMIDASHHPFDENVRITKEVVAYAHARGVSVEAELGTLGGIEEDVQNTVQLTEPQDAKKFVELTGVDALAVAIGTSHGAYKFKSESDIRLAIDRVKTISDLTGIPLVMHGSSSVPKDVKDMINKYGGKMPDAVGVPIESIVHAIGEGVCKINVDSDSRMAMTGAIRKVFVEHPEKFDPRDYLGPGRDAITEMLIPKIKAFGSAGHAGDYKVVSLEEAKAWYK
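Giardia FBPA (40 nM reagent) was preincubated 10 min at RT with compound (up to 57.5 uM final), then substrate plus GAPDH/TPI/NAD/arsenate coupling system with diaphorase/resazurin was added; resorufin fluorescence (525/598 nm) was read after 20 min.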
Cycloheximide cs – counter-screen hit for Shiga toxin inhibitors, cycloheximide. cell reporter, cycloheximide protein synthesis inhibition counterscreen. hit rate 12% among 300,000. max response, %. AID 2314; in the data active = max response mostly above about 13%, no sharp cut-off; inactive = mostly below about 14%; note: read at 38.3 µM for the half of the compounds with a filed dose; 0% is about no effect
LmPK inhibitor – inhibitors of Leishmania mexicana pyruvate kinase; Q27686; purified LmPK, Kinase-Glo ATP luminescence, 1 h; Potency, µM (series often up to 57.5 µM), for the others: top-dose activity change, negative = inhibition, most hits filed as inhibitors; hit rate 0.37% among 290,000; AID 1721; note: potency is the fitted concentration of half-maximal effect; % is set by controls: 0 for no effect and ±100 for the full control effect
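In 50 mM imidazole pH 7.2 with 7 mM MgCl2, LmPK (0.1 nM) turned over PEP (0.5 mM) and ADP (0.1 mM) for 1 h at room temperature. Luciferase read-out of ATP.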
RE007 growth inh – less growth of the S. pombe RE007 Vpr strain; S. pombe RE007 Vpr strain, BacTiter-Glo ATP luminescence, 24 h; Potency, µM (doses to about 92.2 µM), for the others: at the top dose activity change, negative = less growth, hits mostly inhibitors; hit rate 0.21% among 360,000; AID 651644; active = well fitted falling curve with a large enough effect; inconclusive = small, poorly fitted or top-dose-only effect; inactive = no such curve, though single readings can be large or run the other way; note: potency is the fitted concentration of half-maximal effect; % is set by controls: 0 for no effect and ±100 for the full control effect; nearly all actives have a fitted effect of over 50% in size
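Fission yeast strain RE007, carrying one chromosomally integrated HIV-1 vpr copy, was seeded at OD 0.01 in PMG+AL medium with 23 nL pinned compound. After 24 h at 30 °C and 99% humidity, viability was read by BacTiter-Glo luminescence.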
An asterisk follows results filed as active; i = inactive; u = inconclusive; x = no result given; + = active, no number; [ ] = dose if it differs, or a comment. This is one part of a sample in which hits are shown more often than they occur. Unless noted, calls come from the whole dose curve; as a rule, active = well fitted curve in the direction sought with a large enough effect; inconclusive = small, poorly fitted or top-dose-only effect, or another doubt; inactive = no such curve, though single readings can be large; an effect the other way counts as inactive or inconclusive.

SMILES	TbPYK inhibitor	Shiga inhibitor	FBPA Giardia inh	Cycloheximide cs	LmPK inhibitor	RE007 growth inh
CCOc1ccc(C(=O)Nc2c(C(=O)c3ccccc3)oc3ccccc23)cc1	2.5%	x	x	x	x	x
Cn1c(CO)cnc1SCC(=O)c1ccc(Cl)cc1	-9.0%	31.4	-4.1%	17.8	-2.4%	0.2%
COc1cc(OC)cc(C(=O)Nc2ccc3c(c2)CCCN3C(=O)c2cccs2)c1	-3.9%	0.5	x	-1.6	-5.0%	-3.1%
Cc1nc2c(-c3ccccc3)c(C)nn2c(SCC(N)=O)c1Cc1ccccc1	0.4%	7.8	-5.6%	-2.0	1.7%	2.0%
Cc1ccc(C(=O)Nc2ccc3c(c2)CCC3)o1	-12.9%	98.5*	-14.5%	63.1*	u	u
Cc1cccc(NC(=O)CN2CCN(C(=O)CN3C(=O)NC4(CC(C)CC(C)(C)C4)C3=O)CC2)c1C (stereo unspecified)	-10.8%	x	x	x	x	-1.3%
Cc1ccc(C2=NNC(C(O)C(O)C(O)C(O)CO)S2)cc1 (stereo unspecified)	-7.1%	56.0*	2.1%	24.8*	4.2%	-7.5%
O=c1c(-c2ccc(Br)cc2)coc2c(CN3CCOCC3)c(O)ccc12	4.2%	35.2*	-0.9%	22.4*	2.1%	7.1%
CCN(CC)c1ccc(C(=O)Nn2cnc3ccccc3c2=O)cc1	-3.9%	75.8*	2.2%	35.0*	-1.6%	21.8%
COc1ccc(C(=O)N/N=C(\C)c2ccccn2)cc1OC	-1.8%	41.7*	u	21.8*	4.9%	u
COc1ccc(OCc2cc(C(=O)NCc3nc(C)cs3)no2)c(Cl)c1	6.4%	98.1*	x	52.1*	-12.1%	-11.6%
CCCCn1c(-c2csc3c2CCC(C)C3)n[nH]c1=S (stereo unspecified)	u	-10.6	16.6%	-2.7	17.8µM*	-14.6%
Clc1ccc(-c2nc(-c3ccccn3)no2)cc1Cl	2.2%	77.2*	5.4%	65.7*	u	-18.5%
CC(C(=O)O/N=C(\N)c1ccccn1)c1ccc([N+](=O)[O-])cc1 (stereo unspecified)	-4.6%	70.2*	9.8%	39.8*	1.3%	-2.7%
Cc1ccc(C(=O)Cc2ccccc2)cc1	2.0%	x	x	x	x	-11.4%
Cc1ccc(-c2nnc(SCC(N)=O)n2C)cc1	1.1%	-23.5	0.0%	3.3	-8.6%	-21.2%
O=C(NCCCc1ccccc1)c1cccc(Br)c1	0.5%	x	x	x	x	-21.5%
Cc1ccc(-c2nn(-c3ccccc3)cc2/C=N/NC(=O)c2ccncc2)o1	-4.4%	58.4*	-7.8%	65.1*	1.8%	189.4%
COc1ccccc1C(=O)NC(=S)N1CCCc2ccccc21	-13.6%	164.2*	u	47.9*	1.6%	13.8%
Cc1ccc([N+](=O)[O-])cc1NC(=O)C(Sc1ccccc1)c1ccccc1 (stereo unspecified)	-14.5%	-10.3	-0.1%	5.2	1.9%	2.6%
CC(C)(C)c1ccc(C(=O)NCC(=O)OCC(=O)Nc2nc(-c3ccc(F)cc3)cs2)cc1	-3.1%	25.5	-5.4%	15.1	1.4%	-5.2%
Cc1ccc(C(=O)c2sc3nc4c(cc3c2N)CCC4)cc1	-9.6%	+	0.0%	47.1*	-0.2%	1.7%
O=[N+]([O-])c1ccc(NCc2ccc3c(c2)OCO3)cc1	4.7%	46.1	0.8%	20.6*	3.3%	9.2%
O=C(CSc1ncnc2scc(-c3ccc(F)cc3)c12)c1ccc2c(c1)OCCO2	-4.0%	14.9	13.7%	15.8*	0.3%	-2.0%
O=C(COc1ccc(F)cc1)Nc1ccc2c(c1)OCCO2	8.3%	69.9*	3.6%	43.8*	-6.0%	11.4%
CCN(CC)S(=O)(=O)c1ccc(N2CCc3ccccc3C2)nc1	-1.0%	25.7	-1.1%	36.9*	10.8%	7.6%
Cc1ccc(/C=N/Nc2nncn2N)cc1	-0.5%	12.8	u	-0.7	1.0%	-17.7%
O=C(C1CC(c2ccccc2O)=NO1)N1CCCCC1 (stereo unspecified)	3.7%	132.8*	-2.8%	48.2*	-4.3%	-12.3%
CCOc1ccccc1Oc1nc(C)nc2c1oc1ccccc12	0.3%	x	x	x	x	x
Cc1ccnc(NC(=O)c2cccc(S(=O)(=O)N3CCN(c4ccccc4)CC3)c2)c1	5.9%	x	x	x	x	-24.4%
